# Results as given in the supplement of paper PMC6555819.
# What was measured:
# Assay in all cases: PBM binding z-score (relative to random genomic background probes); higher = stronger binding; sequences stand for … in GC…GCGATTGACAGCGTAGAATGAAGG
# [1] = system: FXR:RXRa (NR concentration 270 nM, RXRa partner concentration 90 nM)
# Method in brief: (§1)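 Ligand-free nuclear receptor dimers were bound for 1 h to custom Agilent 4×180K protein-binding microarrays. Detection used antibodies against each partner (one per run). Binding z-scores rest on regression-normalized fluorescence, with random background probes as the reference.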
# [2] = system: LXRa:RXRa (NR concentration 270 nM, RXRa partner concentration 90 nM)
# Method in brief: as §1
# [3] = system: LXRa homodimer (NR concentration 270 nM)
# Method in brief: as §1
# [4] = system: LXRb:RXRa (NR concentration 270 nM, RXRa partner concentration 90 nM)
# Method in brief: as §1
# [5] = system: LXRb homodimer (NR concentration 270 nM)
# Method in brief: as §1
# [6] = system: PPARa:RXRa (NR concentration 270 nM, RXRa partner concentration 90 nM)
# Method in brief: as §1
# [7] = system: PPARg:RXRa (NR concentration 180 nM, RXRa partner concentration 90 nM)
# Method in brief: as §1
# [8] = system: PPARg:RXRa 270nM:90nM, anti-RXR (NR concentration 270 nM, RXRa partner concentration 90 nM)
# Method in brief: as §1
# [9] = system: PPARg:RXRa 30nM:10nM, anti-RXR (NR concentration 30 nM, RXRa partner concentration 10 nM)
# Method in brief: as §1
# [10] = system: PPARg:RXRa 90nM:30nM, anti-RXR (NR concentration 90 nM, RXRa partner concentration 30 nM)
# Method in brief: as §1
Sequence,PBM binding z-score [1],PBM binding z-score [2],PBM binding z-score [3],PBM binding z-score [4],PBM binding z-score [5],PBM binding z-score [6],PBM binding z-score [7],PBM binding z-score [8],PBM binding z-score [9],PBM binding z-score [10]
TGTATGAGGTTATAAGATCAGGGAACGTTGCAAA,1.68,1.72,0.117,1.22,0.92,2.51,1.04,1.47,0.966,1.2
TTACCAAGGTGAGCTGATGTCGTTGATCCAACTC,0.178,-0.111,-0.671,-0.252,-0.971,0.344,0.146,0.25,0.147,0.11
TAGCCTAGGTCATTGGGCGAGTATAGTACGCATC,4.55,3.24,0.459,2.06,0.053,3.51,2.65,2.83,0.405,1.8
GCTTACGGGTCAAAGGTTATAGCCTGAATAGAAT,7.79,5.8,0.763,5.69,0.503,6.88,11.5,9.6,10.2,11.3
ACAGACAGGTAAGTGAAGGTAACTCAGCTGGACG,0.106,0.0707,-0.103,-0.313,-0.579,-0.355,0.687,-0.165,-0.141,-0.389
CCAGACAGGTGAGAAGATAACTCAGCCTCGATTA,0.0426,0.15,-0.0638,-0.14,-0.471,-0.179,0.576,-0.087,-0.116,0.155
TCGAGTAGGTTGGGGGCATTCAGAATGGCGTCGA,1.39,1.94,0.352,3.96,6.82,2.48,0.614,2.35,2.29,2.28
GGAACGCGGGCAAAGTTGATAGCATCTGTCGACG,-0.48,-0.465,-0.736,-0.893,-0.943,1.67,2.51,4.63,1.85,4.06
CCGACTGGGGCAAGGTGACCATAACGCACAGCCA,-0.279,-0.424,-0.369,-0.293,-1.35,0.808,1.99,1.81,-0.0516,0.949
TCTGGTAGGTCAGTTGGTCAGCTAACGAGCTGCC,1.49,1.41,0.0494,1.09,0.418,2.17,1.6,2.93,2.4,2.47
CCTATTAGTTGACCATAAGGGCATCCGAAGCTCG,0.924,0.501,0.549,0.384,0.423,0.26,0.493,0.533,-0.0651,0.145
GCTGCTAGGTCAGGTGGGTCAGCTAACGGGTACG,1.62,1.2,-0.394,0.981,-0.0608,2.34,1.65,1.61,-0.279,0.851
TTACCAAGTTGAGCTGAGGTCGTTGATCCAACTC,0.614,0.638,-0.367,0.536,-0.873,1.03,-0.512,0.423,0.243,-0.0903
CCTGCTAGGTCAATGGTCAGCAAAAGCAGCTCGC,2.97,2.15,0.13,1.33,-0.077,3.32,4.8,5.15,2.5,4.66
TCGAGTAGGTTACCAATTGGGCATTCAGCTTTCT,0.0774,0.268,-0.567,0.437,-0.954,0.973,-0.0221,1.3,0.909,1.06
CGAACGAGGGCATGACTTGATAGCAAATGCCGAT,0.404,0.369,-0.781,0.0827,-0.668,1.26,1.28,0.865,-0.352,0.26
CAGCCTAGGCCAGGGCCAGTATAGGAGGAACGTT,-0.702,-1.16,-0.761,-1.14,-1.72,-0.754,0.0393,-1.36,-0.853,-1.1
TGTCTAAGTTCAAAGGTAACGTAAGTATCCACAC,4.9,5.21,1.95,3.38,1.12,4.85,4.52,5.15,2.77,4.68
CGTCCAAGGTCAAGGTCGGTGAAAGAGACTCGAA,7.27,5.92,0.458,4.22,0.00899,5.85,5.34,5.83,2.16,4.39

Sequence,PBM binding z-score [1],PBM binding z-score [2],PBM binding z-score [3],PBM binding z-score [4],PBM binding z-score [5],PBM binding z-score [6],PBM binding z-score [7],PBM binding z-score [8],PBM binding z-score [9],PBM binding z-score [10]
CATTACGGGTCACTCCAGGTTATAGCATCGGAGT,5.62,7.54,4.42,5.55,1.54,4.96,4.53,4.77,1.56,3.53
GCATATAGGTAAGACAAGGTGAAAGTCCGATTGT,0.406,-0.0572,-0.498,-0.135,-0.674,1.06,0.917,0.84,0.112,0.746
TGAAAGAGGTTAAAGATCAGGGAACGTGGCGTCG,3.91,3.07,0.208,2.03,0.261,4.59,4.87,5.44,3.46,5.15
CAAACTAGGTCATCGGAAGGTCAAAGTCCGCATG,6.11,5.83,5.44,4.82,1.45,6.01,8.72,7.35,5.14,7.04
GATACAGGTTCAAGGCCAGAGTACGCGTATTGAT,1.85,1.7,0.305,1.41,-0.271,2.72,1.43,1.64,0.208,1.19
TCGAGTAGGTTAGTCGGGGCATTAAGCCAACATA,-0.0253,-0.0214,-0.347,0.387,-0.774,0.728,0.0278,0.922,1.05,1.18
TCAGACAGCTGAAGGTAACTCAGGTACGCAGTCG,-0.16,1.22,-0.677,0.336,-0.931,0.454,0.398,1.49,2.91,2.14
TCTTGTAGATCAATAGAGGTTAAGAACGTGCGCT,0.948,2.59,0.355,1.46,-0.115,1.92,0.397,1.66,2.84,2.58
CGAACTAGGTCATTGACAGGACTGTGAATAGTAA,4.46,2.5,0.131,1.81,0.103,4.71,7.38,6.1,4.05,5.52
AGTCAAAGTTCACTATGTAACGTAAGATTCAGCT,4.61,4.75,2.99,3.02,1.03,3.85,5.87,5.38,2.49,4.66
TCATATAGGTAAAACGTGAAAGTCGGTGTGGTAA,0.91,0.644,0.37,0.856,0.255,2.09,2.92,4.34,4.63,4.71
TGACAAAGTTCAAAGGTAACGTAAGTATCCACAC,6.96,6.05,3.28,4.68,1.41,5.69,6.2,6.28,2.97,5.43
AATACAGGGTCACTATGCCAGAGTAGGTACGAAT,5.56,4.68,1.16,3.79,1.06,5.44,6.37,4.87,2.05,3.73
CCTACTGGGCCACAAAGGTCATTGATGCCGATAA,4.47,5.11,4.74,4.39,0.772,5.25,6.17,5.75,3.17,5.54
CCTTTCGGGTCAAGGTTATAGCACGGGTGGTACG,5.72,3.85,0.197,3.11,0.545,5.06,4,5.1,1.91,4.2
TCTCGGAGGACACGACAGGTCAGAGCTCGACATC,1.13,1.51,0.823,0.827,-0.505,1.4,0.559,1.1,2.11,1.5
ATCGAAAGGTCGACAAGGTGAGTATACACCGTTT,4.68,3.45,0.283,3,0.522,4.41,2.79,3.21,1.2,2.21
CAAGACAGGTGAGAAGGTAACTCAGCCTCGATTA,0.353,0.452,-0.0734,0.183,0.194,0.791,0.815,0.902,0.302,0.808
GAGACTGGGGCATCAGCAGGTTACCATAACTTAA,0.0727,0.0866,-0.0013,1.28,0.0718,1.73,1.71,1.63,0.0526,0.657
